# Sfp inh: blocks B. subtilis Sfp PPTase activity | Q9F4F7 | Potency, µM, inactives show largest response in the series, negative = inhibition, hits mostly inhibitors | Biochemical Sfp PPTase activity, qHTS | 310,000 compounds, 3.5% hits;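 note: the enzyme is Sfp with the accession as filed and its product quenches rhodamine fluorescence; 0% = enzyme reaction without inhibitor and -100% = no enzyme wells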
#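 Fluorescence-quenching assay with 15 nM Sfp, 5 uM rhodamine-CoA and 12.5 uM BHQ-2-labelled ybbR peptide in pH 7.6 Hepes/MgCl2 buffer. Enzyme was pre-incubated with compound for 15 min at room temperature. Rate was taken from the 30-min fluorescence change (525/598 nm).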
# JMJD2A Tudor inh: JMJD2A Tudor domain (human) inhibition; O75164; 390,000 compounds, 4.4% hits; AlphaScreen JMJD2A-Tudor / H3K4me3 peptide binding; Potency, µM (doses to about 114 µM), for the others: at the highest dose activity change, negative = inhibition, most hits filed as inhibitors; note: % is set by controls: 0 for no effect and ±100 for the full control effect; nearly all actives have a fitted effect of over 50% in size
# PLK1 PBD inh: blocks phosphopeptide binding to human PLK1 polo-box domain. P53350. Potency, µM, for inactives: max response, negative = inhibition, actives largely listed as inhibitors. AID 720504. 360,000 compounds, 2.8% hits. Plk1 PBD binding of FITC phosphopeptide, fluorescence polarization; note: series mostly up to about 57 µM; % is set by controls: 0 for no effect and ±100 for the full control effect; nearly all actives have a fitted effect of over 65% in size
# BAZ2B block: inhibitors of human BAZ2B bromodomain. Q9UIF8. AlphaScreen BAZ2B-H3K14Ac peptide displacement. AID 504333. Potency, µM (titrated, usually from 114 µM), inactives show top-dose activity change, negative = inhibition, most hits filed as inhibitors. 360,000 compounds, 4.4% hits; note: % is set by controls: 0 for no effect and ±100 for the full control effect; nearly all actives have a fitted effect of over 60% in size
#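 Inhibition is scored as reduced AlphaScreen emission. The BAZ2B/b-H3(5-23)K14Ac complex (50 nM each) in PBS pH 7.4, 0.01% Tween-20 meets compound (up to 110 uM) for 30 min at RT before bead addition.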
# G9a inh: inhibitors of human histone lysine methyltransferase G9a; G9a H3K9 monomethylation, AlphaScreen, 2 h; Q96KQ7; 350,000 compounds, 8.8% hits; Potency, µM (top dose mostly 102 µM), without a hit: at the highest dose activity, negative = inhibition, actives largely listed as inhibitors; AID 504332; note: % is set by controls: 0 for no effect and ±100 for the full control effect; nearly all actives have a fitted effect of over 75% in size
#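 Enzyme 20 nM + cpd, 15 min RT; add b-H3K9 pep 500 nM / SAM 20 uM; 2 h RT; anti-H3K9me1 Ab 0.5 ug/mL + SA donor / anti-rabbit acceptor beads 20 ug/mL each, 10 min; AlphaScreen read.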
# HP1b binding inh: HP1-beta chromodomain-methylated histone interaction inhibition | P83916 | AlphaScreen HP1-beta / biotin-H3K9me3 peptide binding | Potency, µM (top dose mostly 114 µM), for the others: at the top dose activity change, negative = inhibition, usual class: inhibitors | 390,000 compounds, 0.56% hits; note: nearly all actives have a fitted effect of over 70% in size
#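 AlphaScreen: HP1-beta (50 nM) preformed 30 min with biotin-H3(1-18)K9me3 peptide (50 nM) in PBS pH 7.4, 0.01% Tween-20. Compound added for 30 min at RT, then streptavidin donor/nickel chelate acceptor beads (10 ug/mL) for 30 min.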
# The depositor's hits bear a star; ? = inconclusive; nt = no result shown; [ ] = dose if it differs, or a comment. Compounds with a hit are over-represented: about 12% of the library has one in this group of screens. Calls come from the whole dose curve; as a rule, active = well fitted curve in the direction sought with a large enough effect; inconclusive = small, poorly fitted or top-dose-only effect, or another doubt; inactive = no such curve, though single readings can be large; an effect the other way counts as inactive or inconclusive. Potency is the fitted concentration of half-maximal effect.
SMILES,Sfp inh,JMJD2A Tudor inh,PLK1 PBD inh,BAZ2B block,G9a inh,HP1b binding inh
COc1cccc(-c2nnc3n2N=C(c2cc(OC)ccc2OC)CS3)c1,-15%,-17%,-1%,-3%,nt,6%
CCN(C(=O)CSc1nc(-c2ccc(C(C)C)cc2)no1)c1cccc(C)c1,nt,48%,nt,39%,54%[59 µM],107%
O=C1CSC(c2cn(-c3ccccc3)nc2-c2cc3ccccc3o2)N1Cc1ccccc1 (centres undefined),11%,-27%,-5%,?,11%,11%
COc1ccc(CNC(=O)c2noc(C)c2[N+](=O)[O-])cc1,17%,0%,-6%,-8%,14%,36%
Cc1ccc(Nc2nnc(SCc3cc(=O)n4ccsc4n3)s2)c(C)c1,-21%,-27%,-12%,-4%,35µM*,6%
Cc1ccc(C(=O)O/N=C(\N)c2ccccc2)c(Cl)c1,-1%,67%,3%,79%,145%,144%
COc1cccc(-c2nnc(-c3ccc(C)o3)o2)c1,56µM*,-16%,-3%,-4%,13µM*,30%
CCCCN(C(=O)c1cc2c(s1)CCC2)c1c(N)n(CCC)c(=O)[nH]c1=O,nt,?,-19%,?,45µM*,?
Oc1c(C(c2ccccc2F)N2CCOCC2)sc2nc(-c3ccco3)nn12 (centres undefined),nt,-1%,nt,6%,15%[59 µM],53%
Cc1ccc(C(=O)Nc2ccnc(-c3ccncc3)n2)cc1,13%,2%,3%,-8%,-4%,27%
c1ccc(COc2ccc(OCCCCN3CCCCC3)cc2)cc1,-33%,7.1µM*,0%,40µM*,8.9µM*,-38%
CCOc1ccc(C2C(C(=O)Nc3ccccc3)=C(C)Nc3nc(-c4ccccc4)nn32)cc1OC (centres undefined),nt,-18%,nt,3%,19%[59 µM],15%
O=C(CN1CC(=O)Oc2ccccc21)OCC(=O)c1ccc(Br)cc1,nt,20µM*,-9%,nt,nt,70%
Cc1ccc2cc3cc(C(=O)N4CC(C)CC(C)C4)oc3nc2c1 (centres undefined),-13%,-27%[11.4 µM],13µM*,10%,3%[59 µM],7%
O=C(O)c1cccc2c(-c3ccccc3)c(-c3ccccc3)[nH]c12,-2%,?,24µM*,?,nt,-25%
COc1cccc(NC(=S)NNC(=O)C(C)n2nc(C)c([N+](=O)[O-])c2C)c1 (centres undefined),21%,-6%,?,-4%[57.1 µM],40µM*,19%
O=C(Nc1ccccc1C(=O)OCC(=O)c1c[nH]c2ccccc12)c1ccco1,-15%,-14%,0%,20%,-7%[59 µM],27%
COC(=O)c1ccccc1NC(=S)NC(=O)c1cccc2ccccc12,0%,-16%[11.4 µM],6.7µM*,?,6%,-20%
Cc1ccccc1NCC(=O)c1ccc(Br)cc1,45µM*,-22%,-14%,?,?,2%
CCOCc1cc(CN2CCN(c3cccc(Cl)c3)CC2)c(O)c2ncccc12,nt,40µM*,nt,13µM*,-16%[59 µM],23%
CN(CC1CCOCC1)C(=O)CC1C(=O)NCCN1Cc1cccc(C(F)(F)F)c1 (centres undefined),11%,-6%,-17%,3%,3%[12.7 µM],49%
Cc1cc(Cl)ccc1NC(=O)COC(=O)c1cc([N+](=O)[O-])ccc1N1CCOCC1,nt,?,-10%,-28%,56µM*,-23%
O=C1CCC(=O)N1CCSC(=S)N1CCSCC1,9%,-5%,-1%,2%,23%,55%
COCC(C)NC(=O)CSc1nc(-c2ccccc2)c(-c2ccccc2)o1 (centres undefined),-15%,-30%,-7%,?,?,-9%
CCN(CC(=O)Nc1ccc(NC(C)=O)cc1)C(=O)c1cccc(N2C(=O)c3ccccc3C2=O)c1,nt,0%,-13%,nt,nt,26%

# Screening data (PubChem BioAssay)
